tested on: PPARg:RXRa 30nM:10nM, anti-RXR (NR concentration 30 nM, RXRa partner concentration 10 nM); test: PBM binding z-score (relative to random genomic background probes); higher = stronger binding; sequences stand for … in GC…GCGATTGACAGCGTAGAATGAAGG
In short: (§1)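 Custom Agilent 4×180K protein-binding microarrays carried double-stranded probes. Their 34-nt variable regions held direct-repeat seeds, single-nucleotide variants, half-site ablations and random human genomic background sequences. Arrays were incubated 1 h with ligand-free nuclear receptor dimers in PBS pH 7.4, 2% milk, 0.02% Triton X-100, 1 mM DTT, 0.2 mg/mL BSA and 0.4 mg/ml salmon testes DNA. Antibodies against each partner (one per run) detected binding, and scanned fluorescence was regression-normalized. Binding z-scores use random background probes as reference.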

Sequence | PBM binding z-score
CGTACAGGGTCAGCTAGGCCAGAGTAGGGACGGC | 0.448
ACCGAAAGGTCGAGGTGAGTATAGAGAAAGGGAA | 1.22
AATATTAGTTGACTTAGGGCAACCGATACGACGC | 0.448
ACTAGCAGGCCAAGGGTCACTCCAGATTAGTCCG | 5.52
ATCTCTAGGTAACAAAGTTCAGTGAATGCCGAAC | 1.01
TCTAGCAGGCCAGAGGGTCACTTAAGAGGTACGG | 2.13
TCTTGTAGATCATTAGAGGTTAAGAAAGTGCGCT | 2.85
GCTAGTAGTTGAAAGGGCAACCGAATGATTCTCG | 4.3
GCTCGGAGGACAAGGGCAGAGCTTTGTCCGTAGA | -1.18
AGAATGAGGTTAAGATCATGGAAACAGAATACAT | 0.804
AGTAGCAGGCCAAGTTTGGGTCACTCAAACAAAG | -0.474
TCGAGTAGGTTACCAATGGGGCATTAAGCTTTCT | 1.39
CCAACTAGGTCACGAAAGGTCAAAGTCGAATGAC | 5.92
AGAATGAGGTTACCAAAGATCAGGGAAACGCTTG | 0.954
ATCGAAAGGACGTGAGGTGAGTATACAGAAAGGC | 0.185
TCTAGTTGGACACGGAGGTCACACACGACGGGTA | 3.26
CTACCAAGGTGAACAAGGTCATTGATTACTATTC | 0.479
CGAACTAGGTCATTGACAGGACAGTGAGTAGTAA | 3.7
TCTTGTAGATCAACAGGAGGTTATGAAAGATCGA | 2.43
ACTTACGGGTCATCGAGGTTATAGCACGCGTATA | 2.13

Sequence | PBM binding z-score
GCTATCAGTTGAAAGGGCAACCGAATGATTCTCG | 1.35
CGAACGAGGGCATGAGTTGATAGCGAATGCCGAT | 0.171
TAGCCTAGGTCATGCGGGCCAGAATAGTGTCGGC | 0.103
GCTAGTTGGTCAGTAAAAGGTCACAAACCGGTCG | 2.23
CCTAGTTGGTCAAGGGCACACACGCTATAGGTAC | 0.541
ACAGACGGGTGAGTGAAGGTAACTCAGCTGGACG | -0.296
CCTATTAGTTGACCATAAGGGCAACCTAAGCTCG | 0.125
GGAACGAGGGCAAGTTGATACCAGAGTTTGATGG | 0.0746
CCTTACAGGTCACTCCAGGTTATAGCATCGGAGT | 1.52
TTACCAAGGTGAAGGTTGTTGATCCCTCTGTAGA | 1.07
TCAGATAGGTAAACAGGTGAAAGTCCGTAAGTTA | 4.02
AGAATGAGGTTGAGATCAGGGAAACAGAATACAT | 0.329
TCTCGGAGGACACGAAGGTCACAGCTTTCCAGAG | 2.74
TCTCGGAGGACACGAAGGTCAGATCTTTCCAGAG | 2.61
AGAACGAGGGCACGCGGAGTTGATAGCAGAGTAG | 0.448
CCTCAGAGGACAGAAGGTCAGAGCTGTCCGCTTT | -0.132
TCTCGGAGGACACGAAGGTTAGAGCTTTCCAGAG | 2.15
CGTTCAAGGTCAGAGAGGTCAGTGAATGCCGAGT | 1.58
CTTGCTAGGTCATGGTCAGCTAATCTACAGTATG | 1.34
CCTTACGGGTCTCGAGGTTATAGCACGACGAGCG | -0.359

tested on: PPARg:RXRa 90nM:30nM, anti-RXR (NR concentration 90 nM, RXRa partner concentration 30 nM); test: as above
In short: as §1

Sequence | PBM binding z-score
CGTACAGGGTCAGCTAGGCCAGAGTAGGGACGGC | 1.84
ACCGAAAGGTCGAGGTGAGTATAGAGAAAGGGAA | 2.51
AATATTAGTTGACTTAGGGCAACCGATACGACGC | 0.286
ACTAGCAGGCCAAGGGTCACTCCAGATTAGTCCG | 7.48
ATCTCTAGGTAACAAAGTTCAGTGAATGCCGAAC | 2.42
TCTAGCAGGCCAGAGGGTCACTTAAGAGGTACGG | 2.57
TCTTGTAGATCATTAGAGGTTAAGAAAGTGCGCT | 2.33
GCTAGTAGTTGAAAGGGCAACCGAATGATTCTCG | 5.8
GCTCGGAGGACAAGGGCAGAGCTTTGTCCGTAGA | -0.777
AGAATGAGGTTAAGATCATGGAAACAGAATACAT | 1.82
AGTAGCAGGCCAAGTTTGGGTCACTCAAACAAAG | -0.201
TCGAGTAGGTTACCAATGGGGCATTAAGCTTTCT | 1.18
CCAACTAGGTCACGAAAGGTCAAAGTCGAATGAC | 8.18
AGAATGAGGTTACCAAAGATCAGGGAAACGCTTG | 2.22
ATCGAAAGGACGTGAGGTGAGTATACAGAAAGGC | -0.252
TCTAGTTGGACACGGAGGTCACACACGACGGGTA | 2.88
CTACCAAGGTGAACAAGGTCATTGATTACTATTC | 1.65
CGAACTAGGTCATTGACAGGACAGTGAGTAGTAA | 5.57
TCTTGTAGATCAACAGGAGGTTATGAAAGATCGA | 1.78
ACTTACGGGTCATCGAGGTTATAGCACGCGTATA | 4.43

Sequence | PBM binding z-score
GCTATCAGTTGAAAGGGCAACCGAATGATTCTCG | 2.69
CGAACGAGGGCATGAGTTGATAGCGAATGCCGAT | 1.04
TAGCCTAGGTCATGCGGGCCAGAATAGTGTCGGC | 1.54
GCTAGTTGGTCAGTAAAAGGTCACAAACCGGTCG | 3.46
CCTAGTTGGTCAAGGGCACACACGCTATAGGTAC | 1.26
ACAGACGGGTGAGTGAAGGTAACTCAGCTGGACG | -0.268
CCTATTAGTTGACCATAAGGGCAACCTAAGCTCG | 0.491
GGAACGAGGGCAAGTTGATACCAGAGTTTGATGG | 0.594
CCTTACAGGTCACTCCAGGTTATAGCATCGGAGT | 2.79
TTACCAAGGTGAAGGTTGTTGATCCCTCTGTAGA | 1.96
TCAGATAGGTAAACAGGTGAAAGTCCGTAAGTTA | 3.81
AGAATGAGGTTGAGATCAGGGAAACAGAATACAT | 0.246
TCTCGGAGGACACGAAGGTCACAGCTTTCCAGAG | 2.74
TCTCGGAGGACACGAAGGTCAGATCTTTCCAGAG | 2
AGAACGAGGGCACGCGGAGTTGATAGCAGAGTAG | 1.26
CCTCAGAGGACAGAAGGTCAGAGCTGTCCGCTTT | 0.513
TCTCGGAGGACACGAAGGTTAGAGCTTTCCAGAG | 1.58
CGTTCAAGGTCAGAGAGGTCAGTGAATGCCGAGT | 3.31
CTTGCTAGGTCATGGTCAGCTAATCTACAGTATG | 2.35
CCTTACGGGTCTCGAGGTTATAGCACGACGAGCG | -0.392

Reference: the supplement of paper PMC6555819
